KB-V1 cytotox = KB-V1 MDR subline cytotoxicity | KB-V1 MDR cells viability, CellTiter-Glo, 72 h | Potency, µM (series often up to 46.1 µM), hits mostly cytotoxic | actives 3.4% (n = 400,000); note: nearly all actives have a fitted effect of over 60% in size
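Cells of the MDR subline KB-V1 are plated, dosed with compound at multiple concentrations, and incubated 72 h at 37 degrees C; CellTiter-Glo is then added and luminescence read after 10 min.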
DT40 TDP1 CPT = DT40-hTDP1 cell growth loss with CPT | chicken DT40 Tdp1-/-;hTDP1 cells + 20 nM CPT, ATP luminescence, 48 h | Potency, µM (top dose mostly 46.2 µM), without a hit: at the highest dose activity change, negative = growth inhibition, hits mostly inhibitors | actives 12% (n = 420,000) | AID 686979; note: nearly all actives have a fitted effect of over 55% in size
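Chicken DT40 Tdp1-/- cells complemented with human TDP1, 400 cells/well, exposed to compounds plus 20 nM camptothecin for at least 48 h at 37 C; viability read as ATP content by CellTiter-Glo luminescence.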
KB-3-1 tox = kills parental KB-3-1 adenocarcinoma cells. KB-3-1 viability, CellTiter-Glo ATP luminescence, 72 h. Potency, µM (top dose mostly 46.1 µM), actives largely listed as cytotoxic. actives 1.4% (n = 400,000). AID 1347075; note: nearly all actives have a fitted effect of over 60% in size
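Cytotoxicity measured as CellTiter-Glo luminescence after 72 h at 37 C. Compound titrations were pinned onto drug-naive KB-3-1 parental adenocarcinoma cells grown in DMEM with 10% FBS, and normalized data fitted to concentration-response curves.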
HT1080 IDH1KD tx = HT-1080 IDH1 knockdown cell toxicity (counter line); actives 2% (n = 360,000); Potency, µM (highest dose often 46.1 µM), without a hit: at the highest dose activity, negative = toxicity, usual class: cytotoxic; HT-1080 IDH1 knockdown viability, ATP luminescence, 48 h;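 note: 0% = DMSO wells and -100% = cell-free medium wells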
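Using the IDH1-knockdown HT-1080 line run in the same batch and compound series as the NT line, viability after 48 h at 37 °C was determined by CellTiter-Glo luminescence and expressed as % activity.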
HT1080-NT tox = kills 2HG-producing HT-1080-NT fibrosarcoma cells; HT-1080-NT fibrosarcoma viability, CellTiter-Glo ATP luminescence, 48 h; Potency, µM (top dose mostly 46.1 µM), inactives show at the highest dose activity, negative = less viability, usual class: cytotoxic; actives 1.6% (n = 360,000); AID 686970;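 note: NT is the 2HG producing partner of a matched IDH1 knockdown line; 0% = DMSO-treated cells and -100% = media-only wells without cells; nearly all actives have a fitted effect of over 55% in size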
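Read-out is CellTiter-Glo luminescence after 10 minutes at room temperature, following 48 hours' compound treatment of HT-1080-NT cells (750 cells/well, RPMI, 5% FBS, 37 degrees C).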
DT40 TDP1 no CPT = qHTS for Inhibitors of human tyrosyl-DNA phosphodiesterase 1 (TDP1): qHTS in cells in absence of CPT | actives 15% (n = 420,000) | AID 686978, 2013 | DT40 Tdp1-/- hTDP1 cells, no CPT, ATP luminescence, 48 h | Potency, µM (highest dose often 46.2 µM), for the others: top-dose activity change, negative = growth inhibition, most hits filed as inhibitors; note: nearly all actives have a fitted effect of over 55% in size
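Luminescent ATP content (CellTiter-Glo) served as the growth readout. Knockout chicken DT40 cells expressing human TDP1 were exposed to compounds without camptothecin for a minimum 48 hr at 37 °C.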
Starred values were filed as active, the others as inactive; i = inactive; ? = inconclusive; nt = not tested or not shown; [ ] = another dose, or the depositor's remark. Rows were chosen to be rich in hits. Some 19% of all compounds tested hit in one or more screens of this group. Calls come from the whole dose curve; as a rule, active = well fitted curve in the direction sought with a large enough effect; inconclusive = small, poorly fitted or top-dose-only effect, or another doubt; inactive = no such curve, though single readings can be large; an effect the other way counts as inactive or inconclusive. Unless noted, % is set by controls: 0 for no effect and ±100 for the full control effect; potency is the fitted concentration of half-maximal effect.

SMILES | KB-V1 cytotox | DT40 TDP1 CPT | KB-3-1 tox | HT1080 IDH1KD tx | HT1080-NT tox | DT40 TDP1 no CPT
CCCNC(=O)C1(C)CCCN(C(=O)c2c(C)noc2C)C1 (stereo not drawn) | i | 17.7% | i | 3.4% | ? | 11.5%
C=C1CCC(C2CC(=O)OC2=O)C(=O)CCC2C1CC2(C)C (stereo not drawn) | nt | 8.8% | nt | nt | nt | -3.8%
O=C(c1ccc(COc2ccc3c(c2)CCC3)o1)N1CCN(c2ccccc2)CC1 | ? | 14.6µM* | i | -2.3%[9.24 µM] | ? | ?
CCN(Cc1ccncc1)Cc1ccc2c(c1)CN(C(=O)c1cccc3c(C)c(C)[nH]c13)CCO2 | nt | -2.6% | nt | nt | nt | -19.9%
CC(=O)Nc1ccccc1-c1nc2ccc(C(=O)N3CCN(c4cc(C)ccc4C)CC3)cc2[nH]c1=O | i | ? | i | 7.8% | 20.3% | 14.6µM*
O=[N+]([O-])c1cc(-c2nnc(N3CCOCC3)c3ccccc23)ccc1N1CCOCC1 | i | ? | i | -23.2% | -6.9% | ?
O=C(COc1ccc(Br)cc1CNC1CCCCC1)NCCc1ccccc1 | ? | 18.4µM* | ? | 18.4µM* | 23.1µM* | 16.4µM*
CCOC(=O)N1CCN(Cc2nc3ccc([N+](=O)[O-])cc3c(=O)n2-c2ccccc2F)CC1 | ? | ? | ? | -17.7% | ? | 23.1µM*
O=c1[nH]c(=O)c2nc3c4ccccc4c4ccccc4c3nc2[nH]1 | i | 8.2µM* | i | -9.3% | -4.8% | 5.17µM*
O=C(C1CCN(c2nc(-c3ccccc3)nc3c2CCC3)CC1)N1CCCC1 | i | ? | i | -1.5% | -0.1% | ?
O=C(NCC(=O)N1CCN(Cc2ccccc2)CC1)c1ccc(Cl)cc1 | i | ? | ? | -4.3% | 17.1% | ?
COc1ccc(C(=O)Nc2cc(Cl)ccc2OC(=O)c2ccc(OC)cc2)cc1 | i | ? | i | -9.5% | 0.0% | ?
CCOC(=O)C1=C(CS(=O)(=O)c2ccc(C(C)(C)C)cc2)NC(=O)NC1c1cccc(OC)c1 (stereo not drawn) | i | 16.4µM* | i | nt | nt | 16.4µM*
CCCNC(=O)C1(C)CCCN(C(=O)Cc2cccc(OC)c2)C1 (stereo not drawn) | i | 1.9% | i | 11.6% | -0.1% | 1.9%
C/C(Cn1nc([N+](=O)[O-])cc1C)=N\NC(=O)c1cccc(Br)c1 | i | -0.6% | i | -2.3% | -3.4% | -10.6%
O=C(NCc1nc(-c2ccc(Cl)cc2)no1)c1ccc2c(c1)OCO2 | ? | -4.4% | i | -10.4% | -25.8% | -16.6%
CCOC(=O)c1c(C)[nH]c(C(=O)CSc2nc(C)cc(C)n2)c1C | ? | 14.6µM* | i | -2.7% | 5.1% | 20.6µM*
CSc1nc(N)nc2c1ncn2CC(=O)NCc1ccccc1 | i | ? | i | 6.3% | 1.8% | ?
CCC(C(=O)Nc1cccc(S(=O)(=O)N(C)c2ccccc2)c1)c1ccccc1 (stereo not drawn) | nt | 18.4µM* | nt | ? | -13.0% | 18.4µM*
O=C(NCCc1ccccc1)c1ccc2c(c1)S(=O)(=O)N=C1CCCCCN12 | ? | -4.9% | i | 8.2% | -0.8% | -15.8%
O=C(OCC(=O)N1CCN(c2ccccc2)CC1)c1cccc(Cl)c1 | i | -11.1% | i | -1.6% | 0.0% | -14.1%
CCSc1nnc(C(C)NC(=O)c2ccc(OC)cc2)n1C (stereo not drawn) | nt | 8.6%[9.04 µM] | nt | nt | nt | -12.7%
O=C(c1cnc(N2CCOCC2)c2ccccc12)N1CCN(c2ccccc2F)CC1 | i | ? | i | nt | nt | ?
CCOc1c(OC)cccc1C1CC(=O)Nc2cc(OC)c(OC)cc21 (stereo not drawn) | i | ? | i | -0.4% | -1.4% | 18.4µM*
Cc1ccc(C2=NN(C(=O)c3ccccc3F)C(c3ccccc3F)C2)cc1 (stereo not drawn) | ? | 20.6µM* | ? | 13µM* | 13µM* | 20.6µM*
SMILES | KB-V1 cytotox | DT40 TDP1 CPT | KB-3-1 tox | HT1080 IDH1KD tx | HT1080-NT tox | DT40 TDP1 no CPT
COc1ccc(-c2cc3ccccc3n2CC(O)CNCCO)cc1 (stereo not drawn) | i | 23.1µM* | i | -15.5% | -24.1% | 14.6µM*
COc1ccc(C(=O)C(CCC(CNC(C)(C)C)C(=O)c2ccc(OC)cc2)CNC(C)(C)C)cc1 (stereo not drawn) | ? | 5.17µM* | ? | 4.61µM* | ? | 5.17µM*
O=C1/C(=C/c2ccc([N+](=O)[O-])cc2)C=C(c2ccccc2)N1c1ccc(O)cc1 | 5.8µM* | 5.17µM* | ? | ? | -15.4% | 2.91µM*
COc1ccc(CCNC(=O)c2ccc3c(c2)N(Cc2ccccc2F)C(=O)c2ccccc2S3=O)cc1OC (stereo not drawn) | i | 14.6µM* | i | nt | nt | 25.9µM*
O=C(CCSCCC(=O)NN=Cc1ccccc1O)NN=Cc1ccccc1O | nt | -24.3% | nt | -25.3% | 4.3% | -23.7%
CCOc1ccc(-n2ccnc(SCC(=O)Nc3ccc(OC)cc3OC)c2=O)cc1 | ? | 20.6µM* | i | -19.8% | -19.1% | 23.1µM*
CCn1c(CN2CCOCC2)nc2cc(NC(=O)c3cccc([N+](=O)[O-])c3)ccc21 | i | ? | i | nt | nt | -27.0%
COC(=O)c1ccc2nc(C3CCCCC3)c(Cc3cccc(Cl)c3)n2c1 | i | ? | i | ? | ? | 16.4µM*
COCCn1ccc2c(OCC(=O)NCCc3ccccc3)cccc2c1=O | i | -20.3% | i | -1.5% | 1.4% | ?
O=C(COc1ccc(Br)cc1CNCCCN1CCOCC1)Nc1ccccc1 | i | 16.4µM* | i | ? | -29.1% | 20.6µM*
COc1ccc(-c2nc3ccccc3s2)cc1NC(=O)COc1ccc(C)cc1 | i | nt | ? | nt | nt | nt

Compound activity as filed in PubChem BioAssay.
